A short description of assay [1]: qHTS for Inhibitors of ATXN expression: Validation (AID 588378). Also: nearly all actives have a fitted effect of over 75% in size. Also: potency is read from the fitted curve at half-maximal effect. The conditions noted are these: cell-based ATXN2 expression reporter assay, luminescence; series mostly up to 57.1 µM. The procedure, abridged:
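Luciferase luminescence (Bright-Glo) from an ATXN2-FFLuc HEK293 line after 24 h compound exposure at 37 °C, preceded by a CellTiter-Fluor fluorescence viability read. Serial dilutions of a reference ATXN2 inhibitor and a luciferase inhibitor served as controls.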

Assay [2] addresses DNA dC->dU-editing enzyme APOBEC-3G (Homo sapiens) (UniProt Q9HC16). Description: qHTS for inhibitors of Vif-A3G interactions: Validation (AID 588379). The note with it: Vif-A3G protein interaction assay; series mostly up to 46.1 µM. Summed up: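 Yellow fluorescence (Ex 488, Em 500-530) of Vif-coexpressing HeLa A3G-eYFP cells, scanned by Acumen cytometer, reports blocked A3G degradation. Cells plated at 700/well overnight at 37 deg C before compound addition, then a further overnight compound incubation at 37 deg C.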
A general note: Quantitative high-throughput screening tests each substance at several concentrations.

Inconclusive results are not listed. A call without a number means that no potency is given here. The source made the active and inactive calls. Calls follow the shape of the dose curve; as a rule, active = well fitted curve in the direction sought with a large enough effect; inconclusive = small, poorly fitted or top-dose-only effect, or another doubt; inactive = no such curve, though single readings can be large; an effect the other way counts as inactive or inconclusive.

DNA dC->dU-editing enzyme APOBEC-3G (Homo sapiens), sequence (Q9HC16 whole entry, looked up): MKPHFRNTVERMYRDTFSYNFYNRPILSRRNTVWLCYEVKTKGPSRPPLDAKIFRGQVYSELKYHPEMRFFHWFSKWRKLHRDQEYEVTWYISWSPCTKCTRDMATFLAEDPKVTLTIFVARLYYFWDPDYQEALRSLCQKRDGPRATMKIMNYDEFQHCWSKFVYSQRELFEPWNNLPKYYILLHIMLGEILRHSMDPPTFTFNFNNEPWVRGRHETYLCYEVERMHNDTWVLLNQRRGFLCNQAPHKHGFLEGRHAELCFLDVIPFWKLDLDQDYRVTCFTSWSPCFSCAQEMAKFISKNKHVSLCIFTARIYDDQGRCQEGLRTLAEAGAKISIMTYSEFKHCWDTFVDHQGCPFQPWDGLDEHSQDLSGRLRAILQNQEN

Take `CC(Cc1ccc(O)cc1)NCC(O)c1cc(O)cc(O)c1` (centres undefined): the Potency entry in assay [1] is “inactive”.
In the case of `C[N+]1(C)C2CCC1CC(OC(=O)C(CO)c1ccccc1)C2` (centres undefined), the Potency entry in assay [1] was “inactive”.
On the same count and under the same terms, the same measure for `CS(=N)(=O)CC[C@H](N)C(=O)O` (some centres undefined): “inactive”; for `C=CCN1CC[C@]23CCCCC2[C@H]1Cc1ccc(O)cc13` (some centres undefined): “inactive”.
The same measure, in the same setting: for `NC(CP(=O)(O)O)C(=O)O` (centres undefined) the value was “inactive”.
On to `C[C@]12N[C@H](Cc3ccccc31)c1ccccc12`, for which, in assay [1], the Potency result was “inactive”.
Still for that read-out and setting: the same measure for `C[C@]12CCC3C(CC[C@H]4C[C@H](O)CC[C@]34C)C1CC[C@@H]2C(=O)CO` (some centres undefined): “inactive”; for `NC(=O)CN1CC(O)CC1=O` (centres undefined): “inactive”.
On to `C[C@@H]1O[C@H](C[N+](C)(C)C)C[C@H]1O`, for which, in assay [1], the Potency result was “inactive”.
For the compound `CCCN(CCC)C1CCc2ccc(O)cc2C1` (centres undefined), the Potency entry in assay [1] was “inactive”.
For `CN[C@@H]1C[C@@H](c2ccc(Cl)c(Cl)c2)c2ccccc21`, in assay [1], the Potency was 20 µM (active).
On to `O=C(O)CC[N+](=O)[O-]`, for which, in assay [1], the Potency result was “inactive”.
`CC(=O)NCCc1c[nH]c2ccccc12`: in assay [1], the Potency entry was “inactive”. In assay [2], the compound was classed as inactive.
Turning to `CC(=O)[C@H]1CCC2C3CC[C@H]4C[C@H](O)CC[C@]4(C)C3CC[C@@]21C` (some centres undefined), the Potency result in assay [1] was “inactive”.
Still for that read-out and setting: the same measure for `C[N+]1(C)C2CC(OC(=O)[C@H](CO)c3ccccc3)CC1C1OC12` (some centres undefined): “inactive”; for `Cc1c(C(=O)c2cccc3ccccc23)c2cccc3c2n1[C@H](CN1CCOCC1)CO3`: 15.8 µM (active).
As to `NC1CCc2cc(O)c(O)cc2C1` (centres undefined), the Potency result in assay [1] is “inactive”.
The same measure, in the same setting: for `CC[C@@H](C(N)=O)N1CCCC1=O` the value was “inactive”; for `O=C(O)Cc1cnc[nH]1`, “inactive”.
For the compound `COc1cc(C(O)CN)ccc1O` (centres undefined), in assay [1], the Potency result is “inactive”.
Consider `O=C(O)[C@@H]1CCN1`, for which the Potency result in assay [1] was “inactive”.
As for `NC1CC1c1ccccc1` (centres undefined), in assay [1], the Potency entry was “inactive”.
On the same count and under the same terms, the same measure for `Cn1cnc(CCN)c1`: “inactive”.

The values are drawn from PubChem BioAssay (NCATS).
